Bioassay records deposited in PubChem BioAssay by National Center for Advancing Translational Sciences (NCATS).
This is a sample that favours compounds with a hit; in the whole collection about 1.4% have one here.
GLS inhibitor: qHTS for Inhibitors of Glutaminase (GLS) | Potency, µM (series often up to 45.5 µM), without a hit: at the top dose activity change, negative = inhibition, most hits filed as inhibitors | GLS enzymatic activity, qHTS titration | Glutaminase kidney isoform, mitochondrial (Homo sapiens), O94925 | AID 624170, 2012 | 410,000 tested, 0.21% active; note: potency is the fitted concentration of half-maximal effect; % is set by controls: 0 for no effect and ±100 for the full control effect
Target sequence (O94925 whole entry, looked up, canonical isoform): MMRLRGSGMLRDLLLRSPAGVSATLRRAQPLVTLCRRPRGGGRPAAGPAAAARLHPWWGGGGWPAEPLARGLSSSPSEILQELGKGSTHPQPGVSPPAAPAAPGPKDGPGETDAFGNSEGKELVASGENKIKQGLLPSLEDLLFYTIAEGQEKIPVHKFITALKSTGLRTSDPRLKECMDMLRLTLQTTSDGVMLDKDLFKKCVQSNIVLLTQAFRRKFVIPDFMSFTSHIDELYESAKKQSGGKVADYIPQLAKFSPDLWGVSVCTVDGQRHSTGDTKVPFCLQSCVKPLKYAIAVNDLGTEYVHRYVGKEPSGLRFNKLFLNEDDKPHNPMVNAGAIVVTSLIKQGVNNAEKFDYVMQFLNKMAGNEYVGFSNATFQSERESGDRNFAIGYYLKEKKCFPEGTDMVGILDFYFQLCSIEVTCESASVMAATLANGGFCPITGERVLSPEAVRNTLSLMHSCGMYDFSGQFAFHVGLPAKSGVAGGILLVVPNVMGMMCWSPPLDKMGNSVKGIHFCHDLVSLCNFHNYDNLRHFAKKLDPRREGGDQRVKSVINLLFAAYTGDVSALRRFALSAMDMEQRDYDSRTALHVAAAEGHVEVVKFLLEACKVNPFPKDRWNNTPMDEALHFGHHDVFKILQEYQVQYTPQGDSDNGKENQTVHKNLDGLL
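hKGA in 45 mM KH2PO4 (pH 8.2), 0.02% Tween-20 with compound, then 1mM L-Glutamine (stock as added) plus glutamate oxidase/HRP/Amplex red coupling mix. Fluorescence read initially and after 30 min at RT; signal change reflects glutamate formation.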
p53 reactivator: qHTS assay for re-activators of p53 using a Luc reporter | H1299 p53-A138V BP100-luciferase reporter, luminescence, 24 h | 320,000 tested, 0.063% active | AID 504706, 2011 | Potency, µM (highest dose often 92.2 µM), for the others: top-dose activity change, positive = activation, actives largely listed as activators; note: potency is the fitted concentration of half-maximal effect; % of control where 0% means no effect; nearly all actives have a fitted effect of over 45% in size
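H1299 (p53-null), stable ts p53-A138V + BP100-Luc; 1000 cells/well, Opti-MEM/10% FBS; cpd 4 pt, 1:5; 24 h, 37 deg C, 5% CO2; detection reagent 10 min RT; luminescence.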
TSHR antag: Antagonists of the Thyroid Stimulating Hormone Receptor: HTS campaign; 330,000 tested, 0.2% active; activity change, negative = inhibition, % at 11.5 µM; Thyrotropin receptor (Homo sapiens), P16473; TSHR-expressing cells, TSH-stimulated cAMP HTRF, 2 h; hits give low values;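 active = activity change below a set negative limit, meaning inhibition stronger than a set level, cut at about -70% in these data; inconclusive = activity change between two set negative limits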; note: % is set by controls: 0 for no effect and ±100 for the full control effect
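Inhibition of cAMP made by TSHR-expressing cells under TSH stimulation (4nM final, EC80; 2 h, 37 deg C) is quantified with a one-step lysis HTRF kit, anti-cAMP cryptate versus cAMP-d2.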
TCR activator: Activators of T cell receptors: qHTS campaign; primary human leukocytes, anti-CD3, IL-2 HTRF, 48 h; Potency, µM (titrated, usually from 9.22 µM), for inactives: at the highest dose activation of IL-2 secretion, hits mostly activators; 330,000 tested, under 10 active; AID 504894, 2011; note: % of control where 0% means no effect
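Primary human leukocytes were stimulated with a-CD3 beads plus compounds for 48 hr without co-stimulation; secreted IL-2 was quantified by HTRF using a-IL-2-K (europium cryptate) and a-IL-2-d2, excited at 320nm with acceptor emission read at 665nm.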
BRCA1 expr up: qHTS Assay to Identify Small Molecule Activators of BRCA1 Expression | MCF7-BRCA1-FFLuc reporter, luminescence, 48 h; response scale: scaled: vehicle 0%, 10 µM genistein 100% | Potency, µM (titrated, usually from 46.1 µM), for inactives: at the top dose activation, actives largely listed as activators | 380,000 tested, 1.1% active | AID 624202, 2012; note: potency is the fitted concentration of half-maximal effect; nearly all actives have a fitted effect of over 80% in size
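Cells: MCF7-BRCA1-FFLuc, 2000/well. Exposure: 48 h, 37 °C, 5% CO2. Read: luminescence, 15 min post-substrate. Controls: genistein 10 microM (maximal activation), DMSO (neutral).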
N370S GC: qHTS Assay for Inhibitors and Activators of N370S glucocerebrosidase as a Potential Chaperone Treatment of Gaucher Disease. Lysosomal acid glucosylceramidase (Homo sapiens), P04062. N370S GC spleen homogenate, 4MU-glucoside fluorescence. Potency, µM (titrated, usually from 59.4 µM), for inactives: at the top dose activity change, negative = inhibition, hits mostly inhibitors. 330,000 tested, 0.092% active;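 note: potency is the fitted concentration of half-maximal effect; 0% = full enzyme activity and -100% = no enzyme basal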
Starred values were filed as active, the others as inactive; ? = inconclusive; nt = not tested or not shown; [ ] = another dose, or the depositor's remark. Unless noted, calls come from the whole dose curve; as a rule, active = well fitted curve in the direction sought with a large enough effect; inconclusive = small, poorly fitted or top-dose-only effect, or another doubt; inactive = no such curve, though single readings can be large; an effect the other way counts as inactive or inconclusive.

SMILES	GLS inhibitor	p53 reactivator	TSHR antag	TCR activator	BRCA1 expr up	N370S GC
c1ccc(N2CCN(Cc3nnc(-c4ccc5c(c4)OCO5)o3)CC2)cc1	12.4%	nt	nt	nt	nt	nt
c1cncc(CNc2ncnc3ccc(-c4ccco4)cc23)c1	nt	nt	11.6	nt	nt	9.1%
CCCCCCC(O)C/C=C\CCCCCCCC(=O)O (stereo not drawn)	3.0%	nt	nt	nt	nt	nt
CC1CCCC(NC(=O)c2ccc3c(c2)OCO3)C1C (stereo not drawn)	-3.7%	26.0%	-9.5	5.3%	3.55µM*	0.6%
COc1ccc(Cc2nc3ccc(C(=O)NCCCSC)cc3o2)cc1OC	4.9%	nt	29.5	-0.6%	12.6µM*	-11.2%
O=c1[nH]c2ccccc2nc1Cc1ccccc1	-11.4%	-9.0%	40.5	-1.7%	22.6%	?
COc1ccc(NC(=S)NC(=O)C2CCCCC2)cc1	1.0%	-7.0%	18.4	2.8%	7.94µM*	-5.7%
Cc1ccn2c(Nc3ccc4c(c3)OCO4)c(-c3ccc(O)cc3)nc2c1	12.8%	5.1%	3.3	-2.5%	-65.1%	15.8µM*
CC(=O)c1ccc(OCC(=O)N2CCCCC2)cc1	-6.5%	nt	nt	nt	nt	nt
C/C(=C\CO)CCO	nt	nt	nt	nt	nt	-2.9%
COc1ccc(OC)c(NC(=O)CN(C)S(=O)(=O)c2ccc(C(=O)N3CCOCC3)s2)c1	-4.5%	nt	nt	nt	-17.7%	nt
Cc1ccc(Nc2nc(NCc3ccco3)nc3nccnc23)c(C)c1	nt	nt	nt	nt	-16.5%	nt
COc1ccccc1C(=O)N1CCC(c2noc(-c3ccc(S(=O)(=O)N4CCCC4)cc3)n2)CC1	-2.2%	nt	nt	nt	nt	nt
Cc1cc2nc(C)c(Cl)c(=O)n2[nH]1	10.1%	-1.3%	2.5	-1.0%	42.5%	-11.2%
O=C(C[n+]1cccc2cc(Cl)ccc21)c1ccc2ccccc2c1	nt	nt	nt	nt	-58.5%	nt
COc1cccc2cc(-c3nc4ccccc4[nH]3)c(=O)oc12	2.8%	nt	-3.9	-0.6%	3.16µM*	-4.0%
Cc1cc(=O)c2c(O)c3c(O)cc(O)c4c5c(O)cc(O)c6c(O)c7c(=O)cc(C)c8c1c2c(c34)c(c65)c78	nt	nt	nt	nt	nt	-5.6%
CCC(=O)NC[C@H](Cc1ccc(OCCc2nc(-c3ccccc3)oc2C)cc1)N/C(C)=C\C(=O)c1ccc(C(F)(F)F)cc1	nt	nt	nt	nt	nt	-13.3%
CNC(=S)N/N=C/c1ccc(C(C)C)cc1	?	nt	nt	-15.2%	5.01µM*	nt
Cc1cc(C(=O)Nc2ccc([N+](=O)[O-])cn2)cs1	0.6%	nt	-8.1	2.9%	3.16µM*	-11.2%
CN(CC(=O)Nc1ccccc1C(F)(F)F)Cc1c(O)ccc2ccccc12	?	5.3%	-98.6*	-1.6%	1.2%	7.6%
CCOC(=O)Nc1ccc(/C=C/c2ccnc3ccccc23)cc1	nt	nt	nt	nt	-38.8%	nt
O=C(NC1CCCCC1)c1sc(=S)n2c1[nH]c(=O)c1ccccc12	-10.4%	2.1%	-83.4*	-8.3%	-55.8%	-0.8%
Cc1cccc(NC(=O)C(=O)NCC2CCCO2)c1 (stereo not drawn)	-3.3%	4.4%	6.1	-4.1%	2.24µM*	-4.1%
O=[N+]([O-])c1ccc(O/N=[N+](\[O-])N2CCCC2)c([N+](=O)[O-])c1	nt	nt	nt	nt	0.0%	nt
SMILES	GLS inhibitor	p53 reactivator	TSHR antag	TCR activator	BRCA1 expr up	N370S GC
COc1cc2c(NC3CCN(C(C)C)CC3)nc(N3CCCN(C)CC3)nc2cc1OCCCN(C)C	nt	nt	nt	nt	-10.8%	nt
COc1ccc(NS(=O)(=O)c2cccc(NC(=O)C3=NN(c4ccccc4)C(=O)CC3)c2)cc1	-9.8%	8.6%	-112.3*	2.0%	-29.5%	-4.6%
COc1ccc(NC(=O)Nc2ccc(F)cc2F)cc1	-0.9%	6.2%	-10.6	-3.8%	10µM*	-5.2%
O=C(CSc1ncc(-c2ccc(F)cc2)[nH]1)N1CCCCC1	19.8%	?	-4.0	-2.8%	11.2µM*	7.5%
CCOc1ccccc1C(=O)NCc1ccc2c(c1)CCN2C(C)=O	-8.4%	nt	nt	nt	nt	nt
CC(=O)NCc1nc2cccnc2n1Cc1ccccc1	-2.2%	nt	nt	nt	nt	nt
O=C(NC1C2CC3CC(C2)CC1C3)c1ccc2c(c1)OCO2 (stereo not drawn)	4.5%	5.8%	-126.1*	-8.6%	17.7%	?
Cc1ccc(CNC(=O)COc2ccc(C)nc2[N+](=O)[O-])cc1	-4.3%	-9.4%	17.5	2.9%[46.1 µM]	-19.1%	-10.0%
COc1ccc(Cl)cc1NC(=O)C1CCN(S(=O)(=O)c2ccc3c(c2)CCCN3C(=O)C2CCC2)CC1	1.5%	nt	nt	nt	nt	nt
CC1CCc2c(C(=O)Nc3nccs3)csc2C1 (stereo not drawn)	-6.4%	?	6.8	-3.5%	12.6µM*	2.9%
COc1cccc(NC(=O)Nc2ccc3nsnc3c2)c1	3.8%	11.0%	-1.7	-1.1%	7.08µM*	-11.5%
O=C(O)C1=NN(c2cc(Cl)c(S(=O)(=O)O)cc2Cl)C(=O)C1	1.12µM*	nt	nt	-4.6%	-5.6%	nt
COc1cccc(-c2nnc(-c3ccc(C(F)(F)F)cc3)o2)c1	-0.3%	?	0.0	-9.9%[46.1 µM]	12.6µM*	18.1%
Nc1ccnc2c1ncn2[C@@H]1O[C@H](CO)[C@@H](O)[C@H]1O	nt	nt	nt	nt	nt	-11.3%
Cc1ccc(C)c(N2CCN(C(=O)CCc3c(C)nn(-c4ccc(N5CCCC5)nn4)c3C)CC2)c1	2.7%	nt	nt	nt	nt	nt
CCc1ccc2c(c1)C(NC(C)=O)C(=O)N2CCN1CCOCC1 (stereo not drawn)	5.01µM*	4.3%	4.8	1.2%	11.8%	1.1%
Cc1cccc(NC(=S)NC(=O)C2CC2)c1	nt	25.1µM*	16.0	nt	nt	-0.4%
Cc1cccc(C)c1N=C1NN=C(c2ccccc2F)CS1	-5.1%	8.4%	7.7	1.7%[46.1 µM]	-51.1%	10.0%
O=C1c2ccccc2NC(c2cc(Br)c3c(c2)OCO3)N1Cc1ccco1 (stereo not drawn)	nt	nt	nt	nt	-25.5%	nt
CC1CC=CC2C1C(=O)N(Cc1ccccc1)C2c1ccc(F)c(/C=C/c2ccccc2)c1 (stereo not drawn)	nt	nt	nt	nt	nt	-7.2%
c1ccc(N=c2nc(-c3ccccc3)n(-c3ccccc3)s2)cc1	nt	nt	nt	nt	-41.4%	nt
C/C(=N\OCc1ccc(C#N)cc1)c1ccccc1	3.0%	8.0%	-0.4	1.8%	?	-9.5%
COC(=O)c1ccc(N=Nc2ccccc2)cc1	-1.1%	?	-0.4	-6.6%	10µM*	-14.3%
Cc1ccc(Sc2cnc3ccccc3n2)cc1	0.1%	?	-1.4	-0.5%	7.08µM*	1.8%
COc1cc(N(C)C)c(OC)cc1/C=C1\C=Cc2ccccc21	nt	nt	nt	nt	58.2%	nt
